Data taken from PubChem BioAssay (NCATS).
Results filed as inconclusive are left out. The source made the active and inactive calls. Calls follow the shape of the dose curve; as a rule, active = well fitted cell-killing curve with a large enough effect; inconclusive = small, poorly fitted or top-dose-only effect; inactive = flat fitted curve, though single readings scatter.

Experiments:
[1] = Cell Viability - LYMP2-017 (AID 972); also: series mostly up to about 92 µM; nearly all actives have a fitted effect of over 55% in size
Summary of the method: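 Luminescent ATP read-out (CellTiter-Glo, 30 min RT) reports viable cell number. Cells: human lymphoblastoid line, 2500 per well, 5 hr preincubation, 24 hr compound exposure at 37 C. AC50 is derived from qHTS concentration-response data using the standard Hill model.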

[2] = Cell Viability - LYMP2-019 (AID 973); also: nearly all actives have a fitted effect of over 55% in size
Summary of the method: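 qHTS, 1536-well; 2500 cells/well; 5 hr pre-incubation, 24 hr compound exposure, 37 C; CellTiter-Glo added, 30 min RT; luminescence read; AC50 via standard Hill equation.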

[3] = Cell Viability - LYMP2-021 (AID 974);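 also: compound exposure lasts 24 hours at 37 °C; nearly all actives have a fitted effect of over 55% in size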
Summary of the method: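 ATP luminescence (CellTiter-Glo, 30 min RT) after 24 h compound exposure at 37 C; 2500 human lymphoblastoid cells/well, 5 h settle beforehand. Cytotoxicity = concentration-dependent ATP drop, AC50 by Hill fit.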

[4] = Cell Viability - LYMP2-023 (AID 975);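 also: cellular ATP measured by luciferase luminescence as viability proxy; series mostly up to about 92 µM; nearly all actives have a fitted effect of over 55% in size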
Text: (§1) NIH Chemical Genomics Center [NCGC]
(§2) NIH Molecular Libraries Screening Centers Network [MLSCN]
(§3) National Institutes of Environmental Health Sciences [NIEHS]
(§4) National Toxicology Program [NTP]
We have developed a 1536-well cell-based assay for quantitative high throughput screening (qHTS) against a number of cell lines to determine in vitro cytotoxicity of small molecules. This particular assay uses a human lymphoblastoid cell line (LYMP2-023) purchased from Coriell Institute for Medical Research.
(§5) NCGC Assay Protocol Summary:
(§6) The CellTiter-Glo luminescent cell viability assay (Promega) is a homogeneous method to measure the number of viable cells in culture. The end point readout of this assay is based on quantitation of intracellular ATP, an indicator of metabolic activity, using the luciferase reaction. […]
(§7) Using the CellTiter-Glo luminescent cell viability assay, the amount of cellular ATP was measured in the lymphoblastoid cell line with complete culture medium following compound treatment for 24 hours. […] Library compounds were measured for their ability to cause acute toxicity in the cell line, as reflected by a decrease in intracellular ATP levels, in a concentration-dependent manner. […] AC50 values were determined from concentration-response data modeled with the standard Hill equation. […]
(§8) 8. Detection; Luminescence; Viewlux plate reader […]

[5] = Cell Viability - LYMP2-025 (AID 976); also: series mostly up to about 92 µM
Summary of the method: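 CellTiter-Glo luminescence (cellular ATP) after 24 h compound exposure at 37 C; LYMP2-025 human lymphoblastoid cells, 2500/well, complete medium. Tetraoctylammonium bromide positive control. AC50 by Hill equation fit of qHTS concentration-response.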

[6] = Cell Viability - LYMP2-002 (AID 977); also: series mostly up to about 92 µM
Summary of the method: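 Human lymphoblastoid cells (2500/well) in complete medium were preincubated 5 hr at 37 C, then exposed to compounds for 24 hr at 37 C. Intracellular ATP was read by CellTiter-Glo luminescence; AC50 came from Hill-equation concentration-response fits.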

[7] = Cell Viability - LYMP2-006 (AID 978); also: series mostly up to about 92 µM; nearly all actives have a fitted effect of over 60% in size
Summary of the method: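 Concentration-dependent loss of intracellular ATP in a human lymphoblastoid line after 24 hr treatment at 37 C was measured by CellTiter-Glo luminescence, with AC50 values obtained from standard Hill-equation modelling.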

[8] = Cell Viability - LYMP2-007 (AID 979);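 also: cells exposed to compound for 24 h before reading; nearly all actives have a fitted effect of over 60% in size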
Summary of the method: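 qHTS cytotoxicity: 2500 cells/well, 5 hr 37 C settle, compound 24 hr 37 C, CellTiter-Glo 30 min RT, luminescence. Decrease in ATP = toxicity. AC50 by standard Hill equation; tetraoctylammonium bromide positive control.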

[9] = Cell Viability - LYMP2-008 (AID 980); also: nearly all actives have a fitted effect of over 60% in size
Text: as §1, §2, §3, §4
We have developed a 1536-well cell-based assay for quantitative high throughput screening (qHTS) against a number of cell lines to determine in vitro cytotoxicity of small molecules. This particular assay uses a human lymphoblastoid cell line (LYMP2-008) purchased from Coriell Institute for Medical Research.
as §5, §6, §7, §8

[10] = Cell Viability - LYMP2-010 (AID 981); also: nearly all actives have a fitted effect of over 55% in size
Summary of the method: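 qHTS cytotoxicity, 1536-well: 2500 cells/well, 5 hr settle, 24 hr compound at 37 C, CellTiter-Glo 30 min RT, luminescence read. Decrease in ATP = toxicity; AC50 via standard Hill equation. Positive control tetraoctylammonium bromide.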

Measured: outcome

CC(=O)C(C)=O
inactive: all assays above

NC(=O)c1ccccc1
inactive: all assays above
